PubChem BioAssay (Tox21)
“And” between values parts separate entries of the source, which are not always exact repeats. Equal values may be shown once. Inconclusive results are not listed. Entries that show only a call come without a potency. The source made the active and inactive calls. Unless noted, the call rests on the fitted dose curve; in most records, active means well fitted curve in the direction sought with a large enough effect in the repeat runs; inconclusive means weak or mixed curves; inactive means no such curve, though single readings can be large; an effect the other way counts as inactive or inconclusive.

Tests used:
[1] = A CellTox Green Cytotoxicity Assay to monitor cytotoxicity in HEK293 cells - 32 hour (AID 1224881); conditions: CellTox Green fluorescence; series mostly up to 76.8 µM; further: nearly all actives have a fitted effect of over 40% in size; further: potency means the concentration at half of the fitted maximal effect
Method in brief: (§1)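 Nonlytic real-time cytotoxicity: HEK293 + CellTox Green reagent plated, 5 h preincubation, pintool compound addition (23 nL in DMSO), 37 C for 40 h, fluorescence measured at successive time points.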

[2] = A CellTox Green Cytotoxicity Assay to monitor cytotoxicity in HepG2 cells - 0 hour (AID 1224882); conditions: CellTox Green fluorescence; series mostly up to 76.8 µM; further: nearly all actives have a fitted effect of over 35% in size
Method in brief: (§2)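 Read-out is fluorescence of a cyanine dye excluded from live cells that stains DNA of dead HepG2 cells, with signal proportional to cytotoxicity. Plates were read at 0, 8, 16, 24, 32 and 40 h after compound addition.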

[3] = qHTS RealTime-Glo MT Cell Viability Assay in HepG2 cells - 16 hour (AID 1224885); conditions: RealTime-Glo luminescence; series mostly up to 76.8 µM; further: nearly all actives have a fitted effect of over 50% in size; further: potency means the concentration at half of the fitted maximal effect
Method in brief: (§3)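 Cells + NanoLuc/prosubstrate dispensed (600 cells/well) → 5 h at 37 C/5% CO2 → compounds in DMSO transferred → 40 h incubation at 37 C, luminescence read at 0, 8, 16, 24, 32, 40 h.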

[4] = qHTS RealTime-Glo MT Cell Viability Assay in HEK293 cells - 24 hour (AID 1224886); conditions: RealTime-Glo luminescence; series mostly up to 76.8 µM; further: nearly all actives have a fitted effect of over 50% in size; further: potency means the concentration at half of the fitted maximal effect
Method in brief: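 Tox21 10K qHTS, HEK293, 600 cells/well, RealTime-Glo reagent co-dispensed with cells; 5 h preincubation, compound by pintool, 37 C, luminescence at 0–40 h.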

[5] = qHTS RealTime-Glo MT Cell Viability Assay in HEK293 cells - 8 hour (AID 1224887); conditions: RealTime-Glo luminescence; series mostly up to 76.8 µM; further: top concentration of the series differs between compounds; nearly all actives have a fitted effect of over 50% in size
Method in brief: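 Cells were seeded together with NanoLuc luciferase and a prosubstrate that viable cells reduce to a luciferase substrate. After a 5 h incubation at 37 C/5% CO2, compounds were added and luminescence was measured repeatedly during 40 h of treatment.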

[6] = A CellTox Green Cytotoxicity Assay to monitor cytotoxicity in HEK293 cells - 16 hour (AID 1224888); conditions: CellTox Green fluorescence; series mostly up to 76.8 µM; further: nearly all actives have a fitted effect of over 35% in size; further: potency means the concentration at half of the fitted maximal effect
Method in brief: as §1

[7] = qHTS RealTime-Glo MT Cell Viability Assay in HepG2 cells - 0 hour (AID 1224889); conditions: RealTime-Glo luminescence; series mostly up to 76.8 µM; further: nearly all actives have a fitted effect of over 50% in size
Method in brief: as §3

[8] = qHTS assay to identify small molecule antagonists of the estrogen receptor alpha (ER-alpha) signaling pathway using the BG1 cell line in the presence of 0.1 nM 17-beta-estradiol - cell viability counter screen (AID 1259241); conditions: VM7Luc4E2 (BG1) viability, CellTiter-Fluor protease, 22 h, 0.1 nM estradiol agonist added; series mostly up to 92.4 µM; further: nearly all actives have a fitted effect of over 40% in size; further: potency means the concentration at half of the fitted maximal effect
Method in brief: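 Viability in VM7Luc4E2 cells after 22 hr compound exposure under 0.1 nM 17beta-estradiol stimulation, by CellTiter-Fluor.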

[9] = target: Estrogen receptor (Homo sapiens) (UniProt P03372); experiment: qHTS assay to identify small molecule antagonists of the estrogen receptor alpha (ER-alpha) signaling pathway using the BG1 cell line in the presence of 0.1 nM 17-beta-estradiol (AID 1259244); conditions: VM7Luc4E2 (BG1) ERE-luciferase, antagonist mode, 0.1 nM E2, 22 h; series mostly up to 92.4 µM; further: nearly all actives have a fitted effect of over 50% in size; further: potency means the concentration at half of the fitted maximal effect
Method in brief: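 Cells: VM7Luc4E2, endogenous ER-alpha, 4x ERE-luc stable. Pre-culture 5 d, phenol red-free, charcoal-stripped FBS. Plated 24 h, compound + E2 0.1 nM final, 22 h 37C/5% CO2. Readout ONE-Glo luminescence.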

[10] = qHTS assay to identify small molecule HDAC inhibitors (AID 1259364); conditions: HCT-116 HDAC-Glo I/II luminescence, 2 h; series mostly up to 92.4 µM; further: nearly all actives have a fitted effect of over 45% in size; further: potency means the concentration at half of the fitted maximal effect
Method in brief: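 Luminescence from a cell-permeant luminogenic class I/II HDAC substrate reports endogenous deacetylase activity in intact HCT-116 cells treated with compounds for 2 h.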

[11] = qHTS assay to identify small molecule HDAC inhibitors - cell viability counter screen (AID 1259365); conditions: HCT-116 viability, CellTiter-Glo ATP luminescence, 2 h; series mostly up to 92.4 µM; further: nearly all actives have a fitted effect of over 50% in size
Method in brief: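 Cytotoxicity was gauged in wild-type HCT-116 cells after a brief 2hr treatment with DMSO-dissolved compounds at 37C and 5% CO2, using CellTiter-Glo luminescence developed for 30min at room temperature.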

[12] = qHTS assay to identify small molecule agonists of the sonic hedgehog signaling (Shh) pathway - cell viability counter screen (AID 1259366); conditions: NIH/3T3 Gli1-Luc viability, CellTiter-Fluor, 24 h; series mostly up to 92.4 µM; further: nearly all actives have a fitted effect of over 50% in size; further: potency means the concentration at half of the fitted maximal effect
Method in brief: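 Stable Gli1-Luc NIH/3T3 clone, 2,000 cells/well. Compound exposure 24hr at 37C. Read-out: CellTiter-Fluor fluorescence.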

[13] = qHTS assay to identify small molecule antagonists of the sonic hedgehog signaling (Shh) pathway - cell viability counter screen (AID 1259367); conditions: NIH/3T3 Gli1-Luc viability, CellTiter-Fluor, 24 h; series mostly up to 92.4 µM; further: nearly all actives have a fitted effect of over 55% in size; further: potency means the concentration at half of the fitted maximal effect
Method in brief: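 Seed 3T3 Gli1-Luc cells at 2,000 per well; incubate 4 hr; add compound in DMSO, then conditioned medium; incubate at 37C with 5% CO2; add CellTiter-Fluor after 23 hr; read fluorescence 1 hr later.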

[14] = A CellTox Green Cytotoxicity Assay to monitor cytotoxicity in HepG2 cells - 32 hour (AID 1224883); conditions: CellTox Green fluorescence; series mostly up to 76.8 µM; further: nearly all actives have a fitted effect of over 50% in size; further: potency means the concentration at half of the fitted maximal effect
Method in brief: as §2

[15] = A CellTox Green Cytotoxicity Assay to monitor cytotoxicity in HEK293 cells - 8 hour (AID 1224884); conditions: CellTox Green fluorescence; series mostly up to 76.8 µM; further: nearly all actives have a fitted effect of over 35% in size; further: potency means the concentration at half of the fitted maximal effect
Method in brief: as §1

[16] = A CellTox Green Cytotoxicity Assay to monitor cytotoxicity in HepG2 cells - 8 hour (AID 1224890); conditions: CellTox Green fluorescence; series mostly up to 76.8 µM; further: nearly all actives have a fitted effect of over 45% in size; further: potency means the concentration at half of the fitted maximal effect
Method in brief: as §2

[17] = qHTS assay to identify small molecule antagonists of the androgen receptor (AR) signaling pathway using the MDA cell line in the presence of 0.5 nM R1881 - cell viability counter screen (AID 1259242); conditions: MDA-kb2 viability, CellTiter-Fluor protease fluorescence, 16 h; series mostly up to 92.4 µM; further: nearly all actives have a fitted effect of over 45% in size; further: potency means the concentration at half of the fitted maximal effect
Method in brief: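 Counter screen for cytotoxicity run in the same wells as the AR antagonist reporter screen: MDA-kb2 cells were treated 16 hr with test compounds and 0.5 nM R1881, then live-cell protease activity was measured by fluorescence.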

[18] = qHTS assay to identify small molecule phospholipidosis (PLD) inducers (AID 1259344; active means well fitted curve in the direction sought with a large enough effect; an effect the other way counts as inactive or inconclusive); conditions: HepG2 phospholipidosis, LipidTOX Red imaging, 24 h; series mostly up to 38.3 µM
Method in brief: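 Quantitative HTS in HepG2: compound plus LipidTOX Red dye for 24 h, paraformaldehyde fixation with Hoechst 33342, widefield high-content imaging; amiodarone as positive and DMSO as negative control.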

Chain of Estrogen receptor (Homo sapiens) (P03372 whole entry, looked up): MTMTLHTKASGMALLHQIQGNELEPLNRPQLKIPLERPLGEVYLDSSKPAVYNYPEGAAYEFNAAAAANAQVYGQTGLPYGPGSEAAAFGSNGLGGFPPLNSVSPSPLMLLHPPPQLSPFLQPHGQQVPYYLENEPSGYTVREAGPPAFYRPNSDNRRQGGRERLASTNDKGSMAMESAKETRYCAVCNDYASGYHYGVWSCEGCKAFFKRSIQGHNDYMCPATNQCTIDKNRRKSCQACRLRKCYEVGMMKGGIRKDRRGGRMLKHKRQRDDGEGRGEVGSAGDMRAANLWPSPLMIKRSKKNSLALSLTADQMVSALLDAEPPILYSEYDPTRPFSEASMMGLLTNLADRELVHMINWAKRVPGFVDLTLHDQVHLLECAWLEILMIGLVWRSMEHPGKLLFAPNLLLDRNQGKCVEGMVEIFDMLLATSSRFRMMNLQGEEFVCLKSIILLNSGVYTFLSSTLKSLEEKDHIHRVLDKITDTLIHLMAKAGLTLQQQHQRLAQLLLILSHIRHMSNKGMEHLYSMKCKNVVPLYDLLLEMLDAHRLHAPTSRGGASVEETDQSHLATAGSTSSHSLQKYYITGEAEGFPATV

SMILES	Potency [1]	Potency [2]	Potency [3]	Potency [4]	Potency [5]	Potency [6]	Potency [7]	Potency [8]	Potency [9]	Potency [10]	Potency [11]	Potency [12]	Potency [13]	Potency [14]	Potency [15]	Potency [16]	Potency [17]	Potency [18]
O=C1c2ccccc2C(=O)C1c1nc2ccccc2c(Br)c1O	inactive	inactive	inactive	inactive	inactive	inactive	inactive	inactive	inactive	27.3 µM (active)	inactive	inactive	inactive					
O=c1c(O)c(-c2ccc(O)cc2)oc2cc(O)cc(O)c12	inactive	inactive	inactive			inactive	inactive	inactive		21.6 µM (active) and 16.4 µM (active)		inactive	48.4 µM (active)	inactive	inactive	inactive	inactive	
O=C1C(=O)c2ccccc2C(O)=C1C1CCC(c2ccc(Cl)cc2)CC1 (configuration not stated)	inactive	inactive	inactive	inactive	inactive	inactive		26.6 µM (active)	26.6 µM (active)	inactive	inactive	inactive	inactive		inactive	inactive	23.7 µM (active)	inactive
CCOC(=O)c1ccccc1C(=C1C=C(Br)C(=O)C(Br)=C1)c1cc(Br)c(O)c(Br)c1	inactive	inactive	inactive		inactive	inactive		inactive	inactive	inactive	inactive		inactive		inactive	inactive	inactive	
O=C(O)c1cccc(-c2noc(-c3ccccc3F)n2)c1	inactive	inactive	inactive	inactive	inactive	inactive	inactive	inactive		0.422 µM (active)		inactive	inactive		inactive	inactive	inactive	inactive
OCCN1CCN(CCCN2c3ccccc3Sc3ccc(Cl)cc32)CC1	26.8 µM (active)	inactive	23.9 µM (active)	23.9 µM (active)				inactive		inactive	inactive	13.3 µM (active)	13.3 µM (active)	16.9 µM (active)		23.9 µM (active)	inactive	
CCCCCCCCCCCCCCN(CCO)CCO	38.9 µM (active)	inactive	43.6 µM (active)	21.9 µM (active)		54.9 µM (active)	inactive	inactive		inactive	inactive	61.1 µM (active)	inactive	19.5 µM (active)	54.9 µM (active)	54.9 µM (active)	48.6 µM (active)	
